Source: PubChem BioAssay AID1942 (Johns Hopkins Ion Channel Center, 2009)
The campaign covered roughly 2,400 compounds. About 580 (24%) were called active. A selection follows. Values without a mark were called inactive.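 Rule for the calls: active = activity change at or above the mean plus 3 SD of buffer wells without dofetilide, per plate; inactive = the rest.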

Target: Potassium voltage-gated channel subfamily KQT member 2 (Rattus norvegicus) (UniProt O88943)
Test: KCNQ2 potentiation in CHO cells – cell-based, FluxOR thallium flux, counter-screen for hERG block protector project, confirmation (AID 1942);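 note: normalized value minus buffer-control mean plus three SD of buffer wells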
Details: FluxOR thallium flux fluorescence, at 10 µM, stronger effect = higher value

Sequence of Potassium voltage-gated channel subfamily KQT member 2 (Rattus norvegicus) (O88943 whole entry, looked up): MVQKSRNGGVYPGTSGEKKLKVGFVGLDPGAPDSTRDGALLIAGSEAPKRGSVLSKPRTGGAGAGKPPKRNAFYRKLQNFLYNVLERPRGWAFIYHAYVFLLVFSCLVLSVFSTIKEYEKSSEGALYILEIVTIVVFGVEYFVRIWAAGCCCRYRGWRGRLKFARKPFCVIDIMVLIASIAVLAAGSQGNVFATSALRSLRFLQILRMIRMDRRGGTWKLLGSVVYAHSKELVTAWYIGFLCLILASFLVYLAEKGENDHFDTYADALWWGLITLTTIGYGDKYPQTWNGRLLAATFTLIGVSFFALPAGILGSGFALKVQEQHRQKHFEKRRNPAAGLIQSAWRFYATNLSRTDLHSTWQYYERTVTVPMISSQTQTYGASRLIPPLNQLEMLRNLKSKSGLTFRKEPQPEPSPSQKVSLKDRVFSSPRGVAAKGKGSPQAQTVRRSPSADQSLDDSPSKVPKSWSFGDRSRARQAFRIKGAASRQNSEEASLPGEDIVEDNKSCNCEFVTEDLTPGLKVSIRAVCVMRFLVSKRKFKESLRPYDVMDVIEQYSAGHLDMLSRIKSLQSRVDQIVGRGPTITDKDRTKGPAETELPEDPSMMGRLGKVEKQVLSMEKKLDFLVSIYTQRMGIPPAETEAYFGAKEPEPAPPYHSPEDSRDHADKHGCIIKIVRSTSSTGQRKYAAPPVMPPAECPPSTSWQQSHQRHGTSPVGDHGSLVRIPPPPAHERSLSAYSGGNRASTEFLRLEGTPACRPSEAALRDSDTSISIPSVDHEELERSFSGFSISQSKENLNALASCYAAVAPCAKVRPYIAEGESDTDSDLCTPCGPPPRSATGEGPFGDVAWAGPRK

| SMILES | activity change, less the hit threshold |
| --- | --- |
| CC(=O)c1ccc(N2CCN(C(=O)Cc3ccccc3)CC2)c(F)c1 | -28% |
| CC1=NNC(=O)C1CC(=O)N/N=C/C=C/c1ccccc1 (stereo not given) | -21.4% |
| COc1cc(NC(=O)c2ccccc2)c(OC)cc1NC(=O)Cc1ccc(Br)cc1 | 12.3% (active) |
| O=C(NC(=S)Nc1ccccc1Cl)c1csnn1 | 71.3% (active) |
| CCCCCCCCCCn1c2c(c(=N)c3c1CCC3)CCC2 | 26.3% (active) |
| COc1ccccc1Nc1nnc(SCC(=O)Nc2nc(-c3ccc(F)cc3)cs2)s1 | -22.3% |
| COc1cccc(C(=O)Nc2cccc(-c3ccc(N4CCOCC4)nn3)c2)c1 | -17.8% |
| Cc1ccc(C)c(N2CCN(S(=O)(=O)c3ccc(-c4ccc(=O)[nH]n4)o3)CC2)c1 | -14.6% |
| Cc1nnc(C)n1/N=C/c1cc(Br)cc(Br)c1O | 17.8% (active) |
| S=c1nc(-c2ccccc2)[nH]c2ccc(Br)cc12 | 135% (active) |
| Oc1c(Br)cc(Cl)cc1C=Nc1ccccc1Br | 28.2% (active) |
| Cc1cc(C(=O)N/N=C/c2ccc(O)c([N+](=O)[O-])c2)n[nH]1 | -19.6% |
| O=C(c1cncc(Br)c1)N1CCc2ccccc2C1 | -24.3% |
| CC(C)(C)c1cc(CCC(=O)NCc2ccncc2)cc(C(C)(C)C)c1O | -15.7% |
| COc1ccc(NC(=O)c2ccccc2SC)cc1OC | -19.4% |
| CCc1nnc(NC(=O)c2c(C)nn(-c3ccccc3)c2Cl)s1 | -4.8% |
| COc1cc(/C=N/n2cnc3scc(-c4cccs4)c3c2=O)cc(OC)c1OC | -21% |
| O=C(NC(=S)Nc1nc(-c2ccc(Br)cc2)cs1)c1ccco1 | -18.5% |
| ON/C=N/C(=S)Nc1ncc(C(F)(F)F)cc1Cl | 26.3% (active) |
| O=C(CN1C(=O)c2ccccc2S1(=O)=O)NCCSCc1ccccc1Cl | -15.3% |
| O=C(NNC(=O)C12CC3CC(CC(O)(C3)C1)C2)c1ccccc1O | -1.7% |
| COc1cccc(CCNS(=O)(=O)CCNC(=O)c2cccc(OC)c2)c1 | -13.6% |
| O=C(Nc1ccccc1)N1CCSc2cc(Cl)ccc21 | -9.1% |
| O=C(Cn1c(=O)oc2ccccc21)Nc1ccc(F)c(F)c1 | -17.1% |
| OC(CNCCc1ccc(C(F)(F)F)cc1)COc1cccc2ccccc12 (stereo not given) | -39.6% |
